The experiment has as its system Trichoderma virens ATCC 9645. The experiment in a line: growth yield (OD600) relative to untreated control; higher = less growth inhibition. The conditions noted are these: compound concentration: 100 uM. In short, it runs like this:
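Library compounds (100 μM final), with or without a co-applied biocide (200 ng ml^−1), were added to 100 μl aliquots of Trichoderma virens ATCC 9645 spores at 15,000 spores ml^−1 in potato dextrose broth. Cultures were grown at 30 °C in 96-well plates, and OD600 was measured at 40 h and 72 h. Each growth value is a mean of duplicate screens, expressed relative to the control with neither agent.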

Where a name gives a salt, the structure may show the parent alone. ± gives the standard error. Among all 1,300 compounds or so, about 75 (6%) showed an effect of 50% or more. The sample as a whole holds a higher share of strong results than the screen did.

In the case of `CCCCc1ncc(/C=C(\Cc2cccs2)C(=O)O)n1Cc1ccc(C(=O)O)cc1` [Eprosartan mesylate], the growth yield is, setting by setting: (40 h) 98.3 ± 5.6%; (72 h) 94.08 ± 0.94%.
Regarding `CC(C)(C)NC(=O)[C@H]1CC[C@H]2[C@@H]3CC[C@H]4NC(=O)C=C[C@]4(C)[C@H]3CC[C@]12C` [Finasteride], the growth yield runs as follows: (40 h) 84 ± 5.9%; (72 h) 81.1 ± 2%.
For `CCCCOC(=O)c1ccc(N)cc1` [Butamben] the same measures were 66.9 ± 1.8% and 73 ± 2.5%.
As for `CC(C)[C@H](N)C(=O)OCCOCn1cnc2c(=O)nc(N)[nH]c21` [Valacyclovir hydrochloride], the growth yield runs as follows: (40 h) 102%; (72 h) 103%.
In the same order, the values of `COc1ccc2cc([C@@H](C)C(=O)O)ccc2c1` [(R) -Naproxen sodium salt] are 84.5 ± 7% and 87.2 ± 6.4%.
In the same order, the values of `Cc1ccccc1OCC(O)CO` (stereo not drawn) [Mephenesin] are 98 ± 3.3% and 99.5 ± 3.5%.
In the same order, the values of `CC(=C(CCO)SSCC1CCCO1)N(C=O)Cc1cnc(C)nc1N` (stereo in doubt) [Fursultiamine Hydrochloride] are 104 ± 5.2% and 101 ± 3.1%.
`COc1cc(N)c(Cl)cc1C(=O)NC1CCN(CCCOc2ccc(F)cc2)CC1OC` (centres undefined) [Cisapride]: the growth yield runs as follows: (40 h) 108%; (72 h) 109%.
In the same order, the values of `CN(C/C=C/C#CC(C)(C)C)Cc1cccc2ccccc12` [Terbinafine] are 2.7 ± 0.16% and 2.52%.
With `C[N+]1(C)CCC(OC(=O)C(O)(c2ccccc2)C2CCCC2)C1` (centres undefined) [Glycopyrrolate], the growth yield runs as follows: (40 h) 96.26 ± 0.95%; (72 h) 90.72 ± 0.73%.
In the same order, the values of `Nc1ccc(/N=N/c2ccccc2)c(N)n1` [Phenazopyridine hydrochloride] are 21.1 ± 1.4% and 49.4 ± 6.2%.
In the same order, the values of `CCn1cc(C(=O)O)c(=O)c2cnc(N3CCNCC3)nc21` [Pipemidic acid] are 94.4 ± 3.5% and 92.7%.
In the same order, the values of `NC[C@@H]1O[C@H](O[C@H]2[C@@H](O)[C@H](O[C@@H]3[C@@H](O)[C@H](N)C[C@H](N)[C@H]3O[C@H]3O[C@H](CO)[C@@H](O)[C@H](O)[C@H]3N)O[C@@H]2CO)[C@H](N)[C@@H](O)[C@@H]1O` [Paromomycin sulfate] are 102.6 ± 0.32% and 96.59 ± 0.32%.
`CC(=O)N(CC(C)C(=O)O)c1c(I)cc(I)c(N)c1I` (centres undefined) [Iocetamic acid]: the growth yield is, setting by setting: (40 h) 107 ± 1.6%; (72 h) 104 ± 1.1%.
Regarding `CN(c1nccc(=O)[nH]1)C1CCN(c2nc3ccccc3n2Cc2ccc(F)cc2)CC1` [Mizolastine], the growth yield (40 h) is 94.5 ± 2.4% and the growth yield (72 h) came out at 96 ± 2.6%.
For `CCC(C)(C)C(=O)O[C@H]1C[C@@H](C)C=C2C=C[C@H](C)[C@H](CC[C@@H]3C[C@@H](O)CC(=O)O3)[C@H]21` [Simvastatin] the same measures were 103 ± 1.3% and 96.2 ± 4.5%.
Regarding `CC(C)(CO)C(O)C(=O)NCCCO` (centres undefined) [Panthenol (D)], the growth yield runs as follows: (40 h) 100 ± 4.5%; (72 h) 98.1 ± 3%.
As to `CN(C)CCCN1c2ccccc2Sc2ccc(C(F)(F)F)cc21` [Triflupromazine hydrochloride], the growth yield was found to be 74.66 ± 0.32% (40 h) and 92.1 ± 2.1% (72 h).
In the same order, the values of `C[C@@H]1CCC[C@H](C)N1NC(=O)c1ccc(Cl)c(S(N)(=O)=O)c1` [Clopamide] are 99.6 ± 1.8% and 103 ± 3%.
In the same order, the values of `CCC(C)(C)c1ccc(CC(C)CN2C[C@@H](C)O[C@@H](C)C2)cc1` (some centres undefined) [Amorolfine hydrochloride] are 4.45 ± 0.32% and 2.94 ± 0.21%.
For `CN(C)c1ccc(O)c2c1C[C@H]1C[C@H]3[C@H](N(C)C)C(O)=C(C(N)=O)C(=O)[C@@]3(O)C(O)=C1C2=O` [Minocycline hydrochloride] the same measures were 95.3 ± 0.64% and 97.4 ± 2%.
As to `CC[C@H]1OC(=O)[C@H](C)[C@@H](O[C@H]2C[C@@](C)(OC)[C@@H](O)[C@H](C)O2)[C@H](C)[C@@H](O[C@@H]2O[C@H](C)C[C@H](N(C)C)[C@H]2O)[C@](C)(O)C[C@@H](C)/C(=N\OCOCCOC)[C@H](C)[C@@H](O)[C@]1(C)O` [Roxithromycin], the growth yield was determined as 97.85 ± 0.64% (40 h) and 96.7 ± 1.5% (72 h).
In the same order, the values of `CCN(Cc1ccncc1)C(=O)C(CO)c1ccccc1` (stereo not drawn) [Tropicamide] are 99.6 ± 1.8% and 102 ± 1.1%.
Regarding `CCCCCCCCCCCCCCCC[N+](C)(C)CCN(Cc1ccc(OC)cc1)c1ncccn1` [Thonzonium bromide], the growth yield was found to be 0% (40 h) and 0% (72 h).
With `Cc1ncc(CO)c(CO)c1O` [Pyridoxine hydrochloride], the growth yield came to 101.5 ± 0.16% (40 h) and 103.3 ± 0.52% (72 h).
In the same order, the values of `OCCN1CCN(CC/C=C2/c3ccccc3Sc3ccc(Cl)cc32)CC1` [Zuclopenthixol dihydrochloride] are 15.1 ± 1.8% and 60.4 ± 5.7%.
In the same order, the values of `CC(Cc1cccc(C(F)(F)F)c1)NCCOC(=O)c1ccccc1` (centres undefined) [Benfluorex] are 83.5 ± 3.5% and 95.9 ± 1.9%.
In the same order, the values of `c1ccc2c(CC3=NCCN3)cccc2c1` [Naphazoline hydrochloride] are 101 ± 2.4% and 100%.
Take `CN1[C@@H]2CC[C@H]1C[C@@H](OC(=O)c1c[nH]c3ccccc13)C2` [Tropisetron hydrochloride]: the growth yield (40 h) was 104 ± 10% and the growth yield (72 h) came to 104 ± 8.6%.
For `Clc1ccc(C(Cn2ccnc2)OCc2csc3c(Cl)cccc23)c(Cl)c1` (stereo not drawn) [Sertaconazole nitrate] the same measures were 3.81% and 2.73%.
In the same order, the values of `CCCOc1ccccc1-c1nc2[nH]nnc2c(=O)[nH]1` [Zaprinast] are 99.1% and 106 ± 1.1%.
For `CC(C)n1c(/C=C/C(O)CC(O)CC(=O)O)c(-c2ccc(F)cc2)c2ccccc21` (centres undefined) [Fluvastatin sodium salt] the same measures were 1.91 ± 1.3% and 1.78 ± 0.94%.

The values are drawn from the supplement of paper PMC8007513.
